Measurements reported in PubChem BioAssay.
Results filed as inconclusive are left out. Calls of active or inactive are those of the source.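 How the source made its calls, unless noted: active means percent response above a set limit, the screen-wide mean plus 3 SD (cut at about 130% in these data); inactive means the rest.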

How the values were obtained:
[1] = rapamycin-like changes in RPL19A-GFP expression – cell-based, S. cerevisiae, multiplex flow cytometry, primary screen (AID 1862; in the data active means percent of DMSO control GFP below about 86%;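 further: lower values mimic rapamycin by blocking the RPL19A rise seen in DMSO cells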); settings: S. cerevisiae RPL19A-GFP strain, flow cytometry fluorescence, 3 h; at 10 µM; stronger effect = lower value
[2] = TOR pathway GLN3 branch reporter MEP2-GFP changes – S. cerevisiae, multiplex flow cytometry, primary screen (AID 1867;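 active means GFP response, as percent of the DMSO control, above the screen-wide mean plus 3 SD, about 139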;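 further: median GFP channel fluorescence of barcode-gated MEP2-GFP cells measured by flow cytometry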); settings: S. cerevisiae MEP2-GFP strain, 3 h, at 10 µM, stronger effect = higher value, 100% means same as DMSO wells
[3] = TOR pathway RTG branch CIT2 reporter changes – S. cerevisiae, GFP fusion, multiplex flow cytometry, primary screen (AID 1870);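 further: barcoded CIT2-GFP strain pooled with four other GFP strains with rapamycin as positive control; median GFP fluorescence per well over plate mean of DMSO wells so 100% = DMSO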; settings: S. cerevisiae CIT2-GFP expression, 3 h, at 10 µM, stronger effect = higher value
[4] = TOR pathway LAP4-GFP level changes – S. cerevisiae, multiplex flow cytometry, primary screen (AID 1873;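 active means GFP signal, as percent of the solvent control, above the screen mean plus 3 SD, about 149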); settings: S. cerevisiae LAP4-GFP expression, 3 h, at 10 µM, stronger effect = higher value
[5] = reduced mouse 2C T cell binding to pMHC/ICAM-1 vesicles – MLPCN validation set, flow cytometry, LFA-1/ICAM-1 modulator project, pilot screen (AID 2523;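 active means response below a set limit, under 55% cells CD8-positive and vesicle-bound, and CD8 cells' 90th-percentile brightness under 279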;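 on vesicle binding response: mean PE anti-B7-1 fluorescence of CD8+ cells relative to row control; 100% = QL9-loaded vesicles with DMSO vehicle in the same plate row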); settings: 2C mouse CD8+ T cells, at 7 µM, stronger effect = lower value; double positive events: measured here: CD8+/vesicle+ event percentage
[6] = target: Integrin beta-1 (Homo sapiens) + Integrin alpha-4 (Homo sapiens) (UniProt P13612+P05556); assay: alpha4beta1 integrin LIBS antibody binding reduction – U937 cells, HUTS-21 mAb, flow cytometry, validation set, VLA-4 allosteric modulator project, pilot screen (AID 2674;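 active means inhibition above 50%, about 3 SD of the validation set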;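 further: antibody binding induced by the VLA-4 ligand LDV present at three times its Kd; 0% = LDV ligand with antibody and no compound and 100% = antibody without LDV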); settings: HUTS-21 LIBS mAb binding, at 6.7 µM, stronger effect = higher value, binding induced by LDV ligand
[7] = calorie-restriction mimetic ROS inhibitors, yeast – validation compound set, pilot screen (AID 2706;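 active means superoxide response below 65% of plate, a cut near 3 SD across the whole screen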;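 further: yeast exposed to compound for one week at 30 degrees C before staining; 100% = mean of all compound wells on the same plate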); settings: S. cerevisiae aging, superoxide DHE fluorescence; at 10 µM, stronger effect = lower value
[8] = target: Beta-adrenergic receptor kinase 1 (Homo sapiens) (UniProt P25098); assay: GRK2 binders displacing RNA aptamer, biochemical, validation, human GRK2, bead flow cytometry (AID 488806;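 active means aptamer binding inhibition above 30%, about 3 SD of noise from non-fluorescent compounds; inactive means inhibition at or below 30%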); settings: bead-bound GRK2, FAM-aptamer displacement, at 10 µM, stronger effect = higher value
[9] = target: Beta-2 adrenergic receptor (Homo sapiens) (UniProt P07550); assay: agonist-induced loss of surface beta2AR – cell-based, FAP fluorogen, flow cytometry, validation set, pilot screen (AID 504459;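 active means percent response above 42, roughly 3 SD of non-fluorescent test compounds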;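 further: agonist-driven loss of surface beta2AR via internalization measured by FAP dye flow cytometry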); settings: Am2.2-beta2AR cells, at 10 µM, stronger effect = higher value
[10] = target: AP-2 complex subunit beta (Homo sapiens) (UniProt P63010); assay: beta-arrestin/AP2 interaction blockers – biochemical, validation set, GST-AP2 beads, flow cytometry, pilot screen (AID 504541;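 active means inhibition above 54%, about 3 SD of non-fluorescent compounds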;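 further: AP2 carries R879A mutation and is captured from E. coli lysate; bead-bound FITC arrestin peptide fluorescence measuring arrestin peptide binding to AP2; 0% = DMSO wells and 100% = excess unlabeled arrestin peptide control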); settings: FITC arrestin peptide, at 10 µM, stronger effect = higher value, AP2 beta2 appendage fragment, R879A mutant
[11] = cytosolic pH regulators acting via V-ATPase – S. cerevisiae, pHLuorin, HTS validation (AID 504600; in the data active means response above about 15%;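 further: plate controls were DMSO for no effect and reference compound for full effect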); settings: V-ATPase proton transport, at 10 µM, stronger effect = higher value
[12] = test system: anti-desmoglein-3 scFv antibody binding to human DSG3; assay: blockers of pathogenic pemphigus antibody–desmoglein-3 binding – biochemical, validation compound set, bead-based, flow cytometry, pilot screen (AID 588368;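 active means binding below the plate cutoff, the plate median minus 3 SD, with a reading above zero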;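 further: signal is the median channel fluorescence of bead-bound GFP antibody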); settings: Protein G beads, DSG3-Fc, scFv-GFP binding, at 10 µM, stronger effect = lower value
[13] = Nile Red efflux blockade in pump-expressing yeast – validation compound set, multiplex, phenotypic, pilot screen (AID 588506;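 active means efflux inhibition above 0.42, the validation set average plus 4 SD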;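 further: Nile Red retained in cells so higher fluorescence means more efflux inhibition; 0 = negative control wells and 1 = enniatin B 25 µM full block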); settings: S. cerevisiae pump-expressing triplex, Nile Red efflux flow cytometry; at 10 µM; stronger effect = higher value; the pumps come from Candida albicans
[14] = target: ATP-binding cassette sub-family B member 6 (Homo sapiens) (UniProt Q9NP58); assay: blockers of ABCB6-driven porphyrin uptake – K562-ABCB6 cells, flow cytometry, validation set, pilot screen (AID 588550;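 active means inhibition above the screen-wide mean plus 3 SD, about 51%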;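 further: 0% = DMSO wells and 100% = benzethonium chloride 70 µM positive control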); settings: K562-ABCB6 porphyrin accumulation, 1 h, at 10 µM, stronger effect = higher value
[15] = AML differentiation inducers, ER-HoxA9 marrow cells – cell-based, GFP/MAC1 double positive, flow cytometry, validation set, primary screen (AID 588685;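 active means differentiation response of at least 50%, scaled between solvent and reference control, from cells with both markers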;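 further: compound exposure lasts four days before antibody staining and flow analysis; 0% = DMSO wells and 100% = 5 µM fulvestrant positive control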); settings: stronger effect = higher value, normalized: vehicle 0, fulvestrant 100
[16] = hit retest on RPL19A-GFP reporter strain – cell-based, S. cerevisiae, flow cytometry, cherry picks, mother/daughter gates, confirmation (AID 2270;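 active means GFP response below 50% of the DMSO control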); settings: 3 h, at 10 µM, stronger effect = lower value, 100 = same GFP as DMSO wells
[17] = yeast TOR pathway reporter LAP4-GFP change – cell-based, cherry picks, flow cytometry, mother/daughter gates, confirmation (AID 2271;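 active means GFP response above 150% of the DMSO control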;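 further: ratio of sample to DMSO plate mean so 100% equals DMSO level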); settings: S. cerevisiae LAP4-GFP strain, 3 h, at 10 µM, stronger effect = higher value, 100 means same as DMSO control
[18] = TOR pathway reporter MEP2-GFP, retest of hits – S. cerevisiae, flow cytometry GFP, cherry picks, confirmation (AID 2272;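 active means GFP response above 150% of the DMSO control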;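 further: ratio of well signal to plate DMSO mean so 100% equals DMSO level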); settings: S. cerevisiae MEP2-GFP strain, 3 h, at 10 µM, stronger effect = higher value
[19] = TOR pathway CIT2 reporter hit retest – S. cerevisiae, GFP fusion, cherry picks, mother/daughter gates, confirmation (AID 2274;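 active means GFP response above 150% of the DMSO level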); settings: S. cerevisiae CIT2-GFP strain, flow cytometry, 3 h, at 10 µM, stronger effect = higher value
[20] = yeast AGP1-GFP level changes, GLN3 branch – cell-based, multiplex flow cytometry, S. cerevisiae, primary screen (AID 1887;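 active means GFP signal above the screen-wide mean plus 3 SD, that is over about 124.5% of the solvent control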;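 further: AGP1-GFP fusion strain of S. cerevisiae within a five-strain barcoded multiplex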); settings: 3 h, at 10 µM, stronger effect = higher value
[21] = measured here: daughter cell gate
[22] = measured here: mother cell gate
[23] = measured here: daughter cell gate response
[24] = measured here: mother cell gate response

Sequence of Beta-adrenergic receptor kinase 1 (Homo sapiens) (P25098 whole entry, looked up): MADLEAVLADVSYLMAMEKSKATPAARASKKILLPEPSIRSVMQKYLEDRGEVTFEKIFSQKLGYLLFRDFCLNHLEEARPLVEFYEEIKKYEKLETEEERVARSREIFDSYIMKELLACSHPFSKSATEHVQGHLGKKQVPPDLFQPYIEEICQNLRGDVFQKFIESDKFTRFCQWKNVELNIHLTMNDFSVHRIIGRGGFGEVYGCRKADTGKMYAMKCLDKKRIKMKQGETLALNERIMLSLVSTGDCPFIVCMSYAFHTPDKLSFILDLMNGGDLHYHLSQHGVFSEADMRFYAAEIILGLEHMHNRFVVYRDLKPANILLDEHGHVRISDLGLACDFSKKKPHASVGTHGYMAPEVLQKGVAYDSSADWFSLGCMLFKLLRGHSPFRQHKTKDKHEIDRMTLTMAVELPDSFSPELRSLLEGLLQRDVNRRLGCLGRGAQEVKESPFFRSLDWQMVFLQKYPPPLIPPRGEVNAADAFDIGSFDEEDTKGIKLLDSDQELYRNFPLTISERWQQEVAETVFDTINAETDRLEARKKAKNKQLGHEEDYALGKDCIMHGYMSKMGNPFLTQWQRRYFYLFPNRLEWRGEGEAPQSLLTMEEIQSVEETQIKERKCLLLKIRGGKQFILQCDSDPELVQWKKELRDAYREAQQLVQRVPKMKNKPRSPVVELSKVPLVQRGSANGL
Sequence of AP-2 complex subunit beta (Homo sapiens) (P63010 whole entry, looked up, the tested form may be a part, one chain of several): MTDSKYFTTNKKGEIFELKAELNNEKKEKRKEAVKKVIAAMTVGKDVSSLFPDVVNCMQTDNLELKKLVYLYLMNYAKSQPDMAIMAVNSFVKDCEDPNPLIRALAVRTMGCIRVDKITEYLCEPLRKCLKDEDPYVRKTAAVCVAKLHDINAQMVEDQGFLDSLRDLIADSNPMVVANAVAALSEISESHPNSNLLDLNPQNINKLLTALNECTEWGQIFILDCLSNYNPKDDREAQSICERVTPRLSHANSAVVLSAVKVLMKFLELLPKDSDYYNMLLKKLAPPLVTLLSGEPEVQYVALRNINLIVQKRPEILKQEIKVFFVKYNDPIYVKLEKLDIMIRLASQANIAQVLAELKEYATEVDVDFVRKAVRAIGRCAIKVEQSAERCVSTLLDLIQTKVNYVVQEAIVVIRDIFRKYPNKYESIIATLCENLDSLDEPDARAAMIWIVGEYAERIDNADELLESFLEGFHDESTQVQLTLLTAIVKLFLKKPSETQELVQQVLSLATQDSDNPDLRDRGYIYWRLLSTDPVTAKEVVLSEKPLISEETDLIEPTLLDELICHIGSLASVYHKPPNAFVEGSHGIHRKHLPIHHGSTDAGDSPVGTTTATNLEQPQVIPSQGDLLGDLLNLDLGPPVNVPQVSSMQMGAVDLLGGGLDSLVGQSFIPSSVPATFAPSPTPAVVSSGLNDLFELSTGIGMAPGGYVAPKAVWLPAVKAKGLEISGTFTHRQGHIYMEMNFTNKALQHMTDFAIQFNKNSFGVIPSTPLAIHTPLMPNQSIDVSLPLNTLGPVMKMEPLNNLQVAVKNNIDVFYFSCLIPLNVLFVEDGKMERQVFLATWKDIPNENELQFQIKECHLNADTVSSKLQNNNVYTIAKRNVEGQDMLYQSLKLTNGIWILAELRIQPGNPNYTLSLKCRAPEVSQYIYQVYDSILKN
Sequence of ATP-binding cassette sub-family B member 6 (Homo sapiens) (Q9NP58 whole entry, looked up): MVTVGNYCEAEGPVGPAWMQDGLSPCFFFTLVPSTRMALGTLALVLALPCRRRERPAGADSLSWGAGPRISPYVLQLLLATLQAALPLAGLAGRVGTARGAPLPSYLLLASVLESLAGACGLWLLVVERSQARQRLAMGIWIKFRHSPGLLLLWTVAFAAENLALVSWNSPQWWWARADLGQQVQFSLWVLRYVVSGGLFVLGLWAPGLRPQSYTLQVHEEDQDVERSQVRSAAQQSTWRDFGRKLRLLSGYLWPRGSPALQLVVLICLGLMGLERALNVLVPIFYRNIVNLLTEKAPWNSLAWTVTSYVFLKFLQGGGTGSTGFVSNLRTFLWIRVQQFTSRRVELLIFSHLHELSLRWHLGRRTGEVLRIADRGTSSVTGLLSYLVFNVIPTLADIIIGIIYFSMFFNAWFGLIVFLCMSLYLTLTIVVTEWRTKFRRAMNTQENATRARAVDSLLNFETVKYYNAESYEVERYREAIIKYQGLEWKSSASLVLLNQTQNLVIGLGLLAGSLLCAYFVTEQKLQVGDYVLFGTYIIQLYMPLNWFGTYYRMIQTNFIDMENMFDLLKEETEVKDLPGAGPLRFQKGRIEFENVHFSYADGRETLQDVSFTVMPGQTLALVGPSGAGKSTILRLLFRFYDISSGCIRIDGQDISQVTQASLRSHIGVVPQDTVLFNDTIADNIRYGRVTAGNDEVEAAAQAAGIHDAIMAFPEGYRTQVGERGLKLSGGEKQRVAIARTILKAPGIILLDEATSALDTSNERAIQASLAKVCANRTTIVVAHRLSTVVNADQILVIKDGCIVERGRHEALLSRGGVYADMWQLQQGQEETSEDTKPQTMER
Sequence of Beta-2 adrenergic receptor (Homo sapiens) (P07550 whole entry, looked up): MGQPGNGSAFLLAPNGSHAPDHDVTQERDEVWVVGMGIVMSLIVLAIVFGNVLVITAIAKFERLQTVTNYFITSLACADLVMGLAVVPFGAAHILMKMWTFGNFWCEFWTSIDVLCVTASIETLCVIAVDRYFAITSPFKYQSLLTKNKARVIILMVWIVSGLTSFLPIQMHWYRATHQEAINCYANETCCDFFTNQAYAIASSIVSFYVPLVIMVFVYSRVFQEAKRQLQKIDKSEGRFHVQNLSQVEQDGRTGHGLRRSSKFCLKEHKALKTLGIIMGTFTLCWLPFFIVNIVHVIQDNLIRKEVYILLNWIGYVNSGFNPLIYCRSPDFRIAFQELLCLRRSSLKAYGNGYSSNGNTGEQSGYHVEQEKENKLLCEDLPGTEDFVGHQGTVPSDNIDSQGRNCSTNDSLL
Sequence of Integrin beta-1 (Homo sapiens) + Integrin alpha-4 (Homo sapiens) (P05556 whole entry, looked up): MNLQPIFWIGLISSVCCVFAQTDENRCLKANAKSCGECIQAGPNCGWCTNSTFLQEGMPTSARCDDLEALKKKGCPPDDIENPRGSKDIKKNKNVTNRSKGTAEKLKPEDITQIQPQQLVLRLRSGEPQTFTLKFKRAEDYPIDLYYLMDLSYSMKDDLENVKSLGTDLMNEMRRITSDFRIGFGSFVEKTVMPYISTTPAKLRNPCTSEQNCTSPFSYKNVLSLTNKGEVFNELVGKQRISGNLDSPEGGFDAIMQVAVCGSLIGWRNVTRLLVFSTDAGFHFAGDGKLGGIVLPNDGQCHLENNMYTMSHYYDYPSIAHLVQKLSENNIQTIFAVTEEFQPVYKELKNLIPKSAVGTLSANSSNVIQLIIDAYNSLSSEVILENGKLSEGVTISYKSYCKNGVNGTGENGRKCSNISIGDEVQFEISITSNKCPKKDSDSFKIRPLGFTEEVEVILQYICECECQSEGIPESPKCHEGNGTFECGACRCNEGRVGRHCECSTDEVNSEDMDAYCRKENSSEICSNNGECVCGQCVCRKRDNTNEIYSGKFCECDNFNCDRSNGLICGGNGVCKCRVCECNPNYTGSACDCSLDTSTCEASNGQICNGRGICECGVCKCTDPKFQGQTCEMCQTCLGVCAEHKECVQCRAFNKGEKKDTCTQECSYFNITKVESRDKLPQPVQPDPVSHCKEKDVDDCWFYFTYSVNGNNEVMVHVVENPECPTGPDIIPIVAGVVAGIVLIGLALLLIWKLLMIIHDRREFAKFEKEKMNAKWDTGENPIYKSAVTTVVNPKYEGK
Sequence of Integrin beta-1 (Homo sapiens) + Integrin alpha-4 (Homo sapiens) (P13612 whole entry, looked up): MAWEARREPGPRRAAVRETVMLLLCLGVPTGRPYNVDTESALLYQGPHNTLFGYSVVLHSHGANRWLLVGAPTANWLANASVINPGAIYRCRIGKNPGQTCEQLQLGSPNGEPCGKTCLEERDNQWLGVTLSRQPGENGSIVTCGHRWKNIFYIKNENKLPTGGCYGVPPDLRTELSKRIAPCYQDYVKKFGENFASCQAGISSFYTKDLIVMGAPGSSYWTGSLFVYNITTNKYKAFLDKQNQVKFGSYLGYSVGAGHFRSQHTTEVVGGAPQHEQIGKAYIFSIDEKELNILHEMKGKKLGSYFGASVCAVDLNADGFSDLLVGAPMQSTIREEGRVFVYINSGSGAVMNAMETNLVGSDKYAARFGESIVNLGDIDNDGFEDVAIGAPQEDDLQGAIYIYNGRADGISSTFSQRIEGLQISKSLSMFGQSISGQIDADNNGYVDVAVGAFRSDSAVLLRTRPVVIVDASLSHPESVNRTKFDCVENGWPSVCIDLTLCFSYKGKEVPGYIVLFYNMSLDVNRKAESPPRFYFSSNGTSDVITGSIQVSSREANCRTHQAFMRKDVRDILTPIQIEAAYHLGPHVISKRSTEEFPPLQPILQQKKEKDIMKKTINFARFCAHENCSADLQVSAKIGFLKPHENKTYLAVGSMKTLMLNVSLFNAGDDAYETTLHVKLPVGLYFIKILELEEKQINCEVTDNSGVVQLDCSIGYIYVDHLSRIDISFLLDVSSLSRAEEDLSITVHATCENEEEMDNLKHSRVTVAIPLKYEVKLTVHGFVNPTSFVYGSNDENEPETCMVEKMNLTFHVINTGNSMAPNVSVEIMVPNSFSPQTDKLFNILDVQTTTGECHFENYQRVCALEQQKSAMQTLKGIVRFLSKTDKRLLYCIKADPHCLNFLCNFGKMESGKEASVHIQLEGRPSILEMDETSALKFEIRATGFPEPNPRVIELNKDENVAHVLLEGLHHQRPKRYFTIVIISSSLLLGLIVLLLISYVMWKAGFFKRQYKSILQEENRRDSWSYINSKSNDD

COc1ccc(NC(=O)C2C(=O)N(CCO)C3(C)CC2c2ccccc2O3)cc1 (stereo not drawn)
70.2%: double positive events [5]
inactive: percent of DMSO control GFP [1] 99.6% | GFP response vs DMSO [2] 106% | percent response of DMSO control [3] 104% | GFP response vs DMSO [4] 79.8% | vesicle binding response [5] 158% | inhibition [6] 5.49% | superoxide response (% of plate) [7] 96.6% | aptamer binding inhibition [8] 3% | response [9] -2.11% | inhibition [10] 6.58% | response [11] -0.98% | binding (% of control) [12] 107% | efflux inhibition (fraction of control) [13] -0.46 | inhibition [14] 13% | differentiation response [15] 5.73%

CC[C@H]1OC(=O)[C@H](C)[C@@H](O[C@H]2C[C@@](C)(OC)[C@@H](O)[C@H](C)O2)[C@H](C)[C@@H](O[C@@H]2O[C@H](C)C[C@H](N(C)C)[C@H]2O)[C@](C)(O)C[C@@H](C)[C@@H]2N[C@@H](COCCOC)O[C@H]([C@H]2C)[C@]1(C)O
63.9%: double positive events [5]
active: response [11] 32.7%
inactive: percent of DMSO control GFP [1] 95% | GFP response vs DMSO [2] 130% | percent response of DMSO control [3] 95.2% | GFP response vs DMSO [4] 79.2% | vesicle binding response [5] 137% | inhibition [6] 6.46% | superoxide response (% of plate) [7] 106% | aptamer binding inhibition [8] 29% | response [9] -13.2% | inhibition [10] -5.27% | binding (% of control) [12] 103% | efflux inhibition (fraction of control) [13] -0.31 | inhibition [14] 8% | differentiation response [15] -4.91%

O=c1[nH]c(=O)n([C@H]2C[C@H](O)[C@@H](CO)O2)cc1F
99.2%: GFP response vs DMSO [16, 22]
96.6%: GFP response relative to DMSO [17, 23]
inactive: percent of DMSO control GFP [1] 91.1% | percent response of DMSO control [3] 101% | GFP response vs DMSO [4] 93.5% | GFP response vs DMSO [16] 98.6% | GFP response relative to DMSO [17] 97.3% | GFP response vs DMSO [18] 101% | GFP response, % of DMSO [19] 93.4% | vesicle binding response [5] 155% | inhibition [6] 4.52% | superoxide response (% of plate) [7] 94.8% | aptamer binding inhibition [8] 9% | response [9] -2.6% | inhibition [10] 1.52% | response [11] -0.54% | binding (% of control) [12] 98% | efflux inhibition (fraction of control) [13] -0.38 | inhibition [14] 11% | differentiation response [15] -5.73%
active: GFP response vs DMSO [2] 142%
97.8%: GFP response vs DMSO [16, 21]
97.2%: GFP response relative to DMSO [17, 24]
93.7%: GFP response, % of DMSO [19, 21] | GFP response, % of DMSO [19, 22]
72.9%: double positive events [5]

CC(=O)N1N=C(c2cccs2)CC1c1ccc(C)o1 (stereo not drawn)
active: efflux inhibition (fraction of control) [13] 0.45
55.8%: double positive events [5]
inactive: percent of DMSO control GFP [1] 92.8% | GFP response vs DMSO [2] 131% | percent response of DMSO control [3] 91.3% | GFP response vs DMSO [4] 78.7% | vesicle binding response [5] 145% | inhibition [6] 11.3% | superoxide response (% of plate) [7] 117% | aptamer binding inhibition [8] 0% | response [9] -10.5% | inhibition [10] -6.28% | response [11] -0.52% | binding (% of control) [12] 96.7% | inhibition [14] 9% | differentiation response [15] -4.91%

COc1ccc(NC(=O)C2CSC3c4ccccc4C(=O)N23)cc1 (stereo not drawn)
77.8%: double positive events [5]
inactive: percent of DMSO control GFP [1] 101% | GFP response vs DMSO [2] 104% | percent response of DMSO control [3] 96.5% | GFP response vs DMSO [4] 105% | GFP response, % of DMSO [20] 98.8% | inhibition [6] 0.25% | superoxide response (% of plate) [7] 99.1% | aptamer binding inhibition [8] 0% | response [9] 7.07% | inhibition [10] -0.6% | response [11] 4.39% | binding (% of control) [12] 98.7% | efflux inhibition (fraction of control) [13] -0.1 | inhibition [14] -2% | differentiation response [15] -0.18%

Nc1nc2c(ncn2COCCO)c(=O)[nH]1
63.1%: double positive events [5]
97.9%: GFP response relative to DMSO [17, 23]
inactive: GFP response vs DMSO [2] 123% | percent response of DMSO control [3] 103% | GFP response vs DMSO [4] 74.8% | GFP response vs DMSO [16] 100% | GFP response relative to DMSO [17] 101% | GFP response vs DMSO [18] 99.5% | GFP response, % of DMSO [19] 101% | vesicle binding response [5] 154% | inhibition [6] 16.2% | superoxide response (% of plate) [7] 83.2% | aptamer binding inhibition [8] 6% | response [9] -6.98% | inhibition [10] -5.88% | response [11] 0.6% | binding (% of control) [12] 107% | efflux inhibition (fraction of control) [13] -0.09 | inhibition [14] 0% | differentiation response [15] -4.91%
104%: GFP response, % of DMSO [19, 21]
active: percent of DMSO control GFP [1] 78.1%
100%: GFP response vs DMSO [16, 22] | GFP response relative to DMSO [17, 24] | GFP response, % of DMSO [19, 22]
101%: GFP response vs DMSO [16, 21]

CC(=O)[C@@]1(O)CC[C@H]2[C@@H]3CCC4=CC(=O)CC[C@]4(C)[C@H]3CC[C@@]21C
94.1%: GFP response relative to DMSO [17, 23]
105%: GFP response vs DMSO [16, 22]
active: percent response of DMSO control [3] 139%
97.2%: GFP response relative to DMSO [17, 24]
101%: GFP response, % of DMSO [19, 22]
99.7%: GFP response, % of DMSO [19, 21]
53.6%: double positive events [5]
99.5%: GFP response vs DMSO [16, 21]
inactive: percent of DMSO control GFP [1] 92.2% | GFP response vs DMSO [2] 130% | GFP response vs DMSO [4] 97.4% | GFP response vs DMSO [16] 104% | GFP response relative to DMSO [17] 95% | GFP response vs DMSO [18] 97.8% | GFP response, % of DMSO [19] 100% | vesicle binding response [5] 216% | inhibition [6] -13.9% | superoxide response (% of plate) [7] 104% | aptamer binding inhibition [8] -15% | response [9] -16.3% | inhibition [10] 42.9% | response [11] -8.27% | binding (% of control) [12] 217% | efflux inhibition (fraction of control) [13] 0.27 | inhibition [14] 2% | differentiation response [15] 40.1%

COc1cc(C2C(C(=O)c3ccc(C)o3)=C(O)C(=O)N2Cc2cccnc2)ccc1O (stereo not drawn)
inactive: percent of DMSO control GFP [1] 102% | GFP response vs DMSO [2] 119% | percent response of DMSO control [3] 106% | GFP response vs DMSO [4] 81.4% | vesicle binding response [5] 171% | inhibition [6] 2.58% | superoxide response (% of plate) [7] 110% | aptamer binding inhibition [8] 2% | response [9] -8.26% | inhibition [10] -5.82% | response [11] 4.05% | binding (% of control) [12] 99.4% | efflux inhibition (fraction of control) [13] 0.34 | inhibition [14] 9% | differentiation response [15] -0.82%
68.3%: double positive events [5]
